# Source: PubChem BioAssay (EPA / NIEHS)
# Several values for one entry are separate records, joined by “and”; a condition that tells them apart may be missing. Equal values may be shown once. Activity calls are given as the source filed them. Rule for the calls: active = hit-call score of the fitted dose curve at least 0.9, where 1 is the maximum; inactive = score below 0.9.
# Test: BSK_4H_Eotaxin3: BioMAP Diversity Plus: 4H Assay for Eotaxin 3 Biomarker Activity (AID 2283000)
# Conditions: primary human endothelial cells (HUVEC); actives raise or lower the signal
# Method: BSK_4H is a cell-based, multiplexed-readout assay that uses umbilical vein endothelium, a human vascular primary cell, with measurements taken at 24 hours after chemical dosing in a 96-well plate.BSK_4H_Eotaxin3 is an assay component measured in the BSK_4H assay. It measures Eotaxin-3 antibody related to regulation of gene expression using ELISA technology.Data from the assay component BSK_4H_Eotaxin3 was analyzed into 1 assay endpoint. This assay endpoint, BSK_4H_Eotaxin3, was analyzed with bidirectional fitting relative to DMSO as the negative control and baseline of activity. Using a type of binding reporter, gain or loss-of-signal activity can be used to understand changes in the signaling as they relate to the gene CCL26. Furthermore, this assay endpoint can be referred to as a primary readout, because this assay has produced multiple assay endpoints where this one serves a signaling function. To generalize the intended target to other relatable targets, this assay endpoint is annotated to the cytokine intended target family, where the subfamily is chemotactic factor.
# The levels of cell surface (or secreted, indicated by the prefix "s") biomarker endpoints were measured by ELISA. Overt cytotoxicity to cells in confluent adherent cultures (all systems other than the BT system) was assessed by measuring total protein levels using sulforhodamine B (SRB) staining in parallel cultures at the time of biomarker measurements, indicated as SRB endpoints. For proliferation assays for adherent cell types, individual cell types are cultured at sub-confluence and relative cell numbers quantified by SRB staining at time points optimized for each system (48 h: 3C and CASM3C systems; 72 h: BT and HDF3CGF systems; 96 h: SAg system). SRB was performed by staining cells with 0.1% SRB after fixation with 10% TCA and reading wells at 560 nm.Viability and proliferation of PBMC (T cells) was quantified by Alamar Blue reduction for the SAg and BT systems. For PBMC viability (referred to as PBMC Cytotoxicity within the assay endpoint names), cells were plated (75,000/well in a 96-well plate) and then chemical samples added for 1 h before addition of activators, SEB and TSST-1 (20 ng/mL final concentration each). Cells were incubated for 90 h. Then, Alamar Blue (20 uL/well) (Invitrogen, Cat DAL1100) was added for 6 h, and the plates were read with a fluorescence microplate reader at 546/580 nm (excitation/emission). For PBMC proliferation, cells were plated and activated as above but incubated for only 16 h prior to addition of Alamar Blue. Plates were read after 6 h.
SMILES,outcome,AC50
O=C1CCCCCCCCCCC1,inactive,
CCCCCCC=O,inactive,
c1ccc(Nc2cccc3ccccc23)cc1,,32.8 µM (active) and 18 µM (active)
O=C(Oc1ccccc1)c1ccccc1C(=O)Oc1ccccc1,inactive,
CC/C=C\CCOC(=O)c1ccccc1O,,20 µM (active)
Nc1cccc(N)n1,inactive,
Oc1ccccc1Cc1ccccc1O,inactive,
Cc1c(O)cccc1O,inactive,
COc1ccc(C(=O)/C(Br)=C\C(=O)O)cc1,,8.38 µM (active) and 20 µM (active)
Nc1ccc(C(=O)O)cc1,inactive,
CCCCC1C(=O)N(c2ccccc2)N(c2ccccc2)C1=O,inactive,
CC(C)c1cccc(C(C)C)c1N,,33.1 µM (active)
CCCCCCCCCCCC(C)=O,,30.1 µM (active)
CC1(C)CC(O)CC(C)(C)N1[O],inactive,
CCCCCC1=CCCC1=O,inactive,
CC(C)C(=O)OCCc1ccccc1,inactive,
CCOC(=O)/C=C\C(=O)OCC,inactive,
CC(C)CCCCCOC(=O)CS,inactive,
C=CCCCCCCCCC=O,inactive,
CCN1CN(CC)CN(CC)C1,inactive,

SMILES,outcome,AC50
C=CC(=O)OCC(C)OCC(C)OCC(C)OC(=O)C=C (stereo not given),,8.38 µM (active)
CC(c1cc(C(C)(C)C)cc(C(C)(C)C)c1O)c1cc(C(C)(C)C)cc(C(C)(C)C)c1O,,1.65 µM (active)
C=CC(=O)NCOCCCC,inactive,
CCCCCCOC(=O)CCCCC(=O)OCCCCCC,inactive,
CC=C(C)C(C)=O,,20 µM (active)
CCCCCCCCCCCC(=O)N(C)CC(=O)O,inactive,
O=C(Cl)c1c(Cl)c(Cl)c(C(=O)Cl)c(Cl)c1Cl,inactive,
COC(OC)(C(=O)c1ccccc1)c1ccccc1,inactive,
CCc1cccc(C)c1N(C(=O)CS(=O)(=O)O)C(C)COC (stereo not given),inactive,
c1ccc2c(c1)[nH]c1ccccc12,inactive,
Clc1cc(Cl)c(Cl)c(Cl)c1Cl,,31.4 µM (active)
C=CC(=O)OCCCCCCCC(C)C,inactive,
COc1ccc(C(=O)c2ccccc2)c(O)c1,,20 µM (active)
Fc1ccc(Br)cc1,inactive,
CCOC(=O)C1=NN(c2ccc(Cl)cc2Cl)C(C)(C(=O)OCC)C1 (stereo not given),inactive,
CC(C)[N+](C)(CCOC(=O)C1c2ccccc2Oc2ccccc21)C(C)C,inactive,
CC/C=C\C/C=C\C/C=C\CCCCCCCC(=O)OC,,27.7 µM (active)
O=C1CCCCCCCCCCCN1,inactive,
C=CC(=O)OCCCCCCOC(=O)C=C,,12.4 µM (active)
Nc1nc(N)nc(-c2ccccc2)n1,inactive,
